# The whole screen tested about 5,500 compounds, of which about 2,000 (36%) were called active. Inconclusive results (about 18%) are left out. Some of the results follow. A number with no mark means an inactive call. Rule as the data show it: active = normalized growth mostly below about 0.91 (no sharp cut-off); inconclusive = no clear call, values can overlap the other calls; inactive = mostly above about 0.92.
# Assay: chemical genetic growth profiling, strain panel (AID 1159580);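 also: tested at 20 µM; growth read once vehicle control cultures reached saturation at 30 °C; 1 = growth at the plate median or of vehicle wells; lower values mean less growth of the strain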
# Settings: S. cerevisiae deletion strains, growth OD
structure (smiles),measurement,setting,value
CC1(C)CC[C@@]2(C(=O)O)C(C1)C1=CCC3[C@@]4(C)CC[C@H](O)C(C)(C)C4CC[C@@]3(C)[C@]1(C)C[C@@H]2O (stereo not given in full),normalized growth,"locus YAL013W, strain DEP1, active compounds read low",1.02
same,normalized growth,"locus YAL021C, strain ccr4, active compounds read low",1.01
same,normalized growth,"locus YAL026C, strain drs2, active compounds read low",1.01
same,normalized growth,"locus YAL030W, strain snc1, active compounds read low",1.01
same,normalized growth,"locus YBL061C, strain skt5, active compounds read low",1.03
same,normalized growth,"locus YBR009C, strain hhf1, active compounds read low",1.01
same,normalized growth,"locus YBR021W, strain FUR4, active compounds read low",0.996
same,normalized growth,"locus YBR023C, strain chs3, active compounds read low",1.02
same,normalized growth,"locus YBR171W, strain sec66, active compounds read low",1.02
same,normalized growth,"locus YBR229C, strain ROT2, active compounds read low",1.03
same,normalized growth,"locus YBR231C, strain swc5, active compounds read low",1.03
same,normalized growth,"locus YBR279W, strain paf1, active compounds read low",1.02
same,normalized growth,"locus YCL011C, strain gbp2, active compounds read low",1.02
same,normalized growth,"locus YCL016C, strain dcc1, active compounds read low",1.02
same,normalized growth,"locus YCL029C, strain bik1, active compounds read low",0.992
same,normalized growth,"locus YCL061C, strain MRC1, active compounds read low",1.01
same,normalized growth,"locus YCL069W, strain vba3, active compounds read low",1.01
same,normalized growth,"locus YCR088W, strain abp1, active compounds read low",1.01
same,normalized growth,"locus YDL005C, strain med2, active compounds read low",1.01
same,normalized growth,"locus YDL035C, strain GPR1, active compounds read low",1
same,normalized growth,"locus YDL040C, strain nat1, active compounds read low",1.02
same,normalized growth,"locus YDL074C, strain BRE1, active compounds read low",1
same,normalized growth,"locus YDL101C, strain DUN1, active compounds read low",0.827 (active)
same,normalized growth,"locus YDL185W, strain tfp1, active compounds read low",1.02
same,normalized growth,"locus YDL192W, strain arf1, active compounds read low",1.05
same,normalized growth,"locus YDR001C, strain nth1, active compounds read low",1.01
same,normalized growth,"locus YDR069C, strain doa4, active compounds read low",1.05
same,normalized growth,"locus YDR101C, strain arx1, active compounds read low",1.02
same,normalized growth,"locus YDR137W, strain rgp1, active compounds read low",0.828 (active)
same,normalized growth,"locus YDR150W, strain NUM1, active compounds read low",1.03
same,normalized growth,"locus YDR159W, strain sac3, active compounds read low",0.953
same,normalized growth,"locus YDR162C, strain NBP2, active compounds read low",1.01
same,normalized growth,"locus YDR195W, strain ref2",0.952
same,normalized growth,"locus YDR297W, strain sur2, active compounds read low",1.01
same,normalized growth,"locus YDR318W, strain mcm21, active compounds read low",1.03
same,normalized growth,"locus YDR334W, strain swr1, active compounds read low",1.01
same,normalized growth,"locus YDR335W, strain msn5, active compounds read low",1.02
same,normalized growth,"locus YDR388W, active compounds read low",1.03
same,normalized growth,"locus YDR392W, strain spt3, active compounds read low",1.01
same,normalized growth,"locus YDR502C, strain sam2, active compounds read low",1.05
same,normalized growth,"locus YEL003W, strain gim4, active compounds read low",1.03
same,normalized growth,"locus YEL037C, strain rad23, active compounds read low",1.02
same,normalized growth,"locus YEL061C, strain CIN8 (second series), active compounds read low",1.02
same,normalized growth,"locus YEL061C, strain CIN8, active compounds read low",1.02
same,normalized growth,"locus YER015W, strain faa2, active compounds read low",1.03
same,normalized growth,"locus YER016W, strain bim1, active compounds read low",1
same,normalized growth,"locus YER110C, active compounds read low",1.03
same,normalized growth,"locus YER111C, strain swi4, active compounds read low",1.01
same,normalized growth,"locus YER155C, strain BEM2 (second series), active compounds read low",1
same,normalized growth,"locus YER155C, strain BEM2, active compounds read low",1.03
same,normalized growth,"locus YER167W, strain BCK2, active compounds read low",1.04
same,normalized growth,"locus YFR010W, strain ubp6, active compounds read low",1.04
same,normalized growth,"locus YGL078C, strain dbp3, active compounds read low",1.03
same,normalized growth,"locus YGL086W, strain mad1, active compounds read low",1.22 [resistant] (active)
same,normalized growth,"locus YGL167C, strain pmr1, active compounds read low",1.01
same,normalized growth,"locus YGL173C, strain kem1, active compounds read low",1.01
same,normalized growth,"locus YGL227W, strain vid30, active compounds read low",1.01
same,normalized growth,"locus YGL240W, strain doc1, active compounds read low",1
same,normalized growth,"locus YGL248W, strain PDE1, active compounds read low",1.02
same,normalized growth,"locus YGL253W, strain hxk2, active compounds read low",1.02
same,normalized growth,"locus YGR078C, strain PAC10, active compounds read low",1.05
same,normalized growth,"locus YGR135W, strain pre9, active compounds read low",1.05
same,normalized growth,"locus YGR252W, strain gcn5, active compounds read low",1.07
same,normalized growth,"locus YHR013C, strain ard1, active compounds read low",1.1
same,normalized growth,"locus YHR027C, strain rpn1, active compounds read low",1.02
same,normalized growth,"locus YHR030C, strain SLT2, active compounds read low",1.04
same,normalized growth,"locus YHR079C, strain IRE1 (second series), active compounds read low",1.01
same,normalized growth,"locus YHR094C, strain hxt1, active compounds read low",1.02
same,normalized growth,"locus YHR129C, strain ARP1, active compounds read low",1.04
same,normalized growth,"locus YHR142W, strain chs7, active compounds read low",1.03
same,normalized growth,"locus YHR200W, strain rpn10, active compounds read low",1.04
same,normalized growth,"locus YIL066C, strain RNR3, active compounds read low",1.05
same,normalized growth,"locus YIL073C, strain SPO22, active compounds read low",1.15
same,normalized growth,"locus YIL125W, strain kgd1, active compounds read low",1.02
same,normalized growth,"locus YIR030C, strain dcg1, active compounds read low",1.1 [resistant] (active)
same,normalized growth,"locus YJL092W, strain hpr5, active compounds read low",1.01
same,normalized growth,"locus YJL095W, strain BCK1 (second series), active compounds read low",1.01
same,normalized growth,"locus YJL095W, strain BCK1, active compounds read low",0.973
same,normalized growth,"locus YJL115W, strain asf1, active compounds read low",1.02
same,normalized growth,"locus YJL129C, strain trk1, active compounds read low",1.02
same,normalized growth,"locus YJL134W, strain LCB3, active compounds read low",1.02
same,normalized growth,"locus YJL154C, strain vps35, active compounds read low",1
same,normalized growth,"locus YJL164C, strain tpk1, active compounds read low",1.03
same,normalized growth,"locus YJL166W, strain qcr8, active compounds read low",1.01
same,normalized growth,"locus YJL168C, strain set2, active compounds read low",1.04
same,normalized growth,"locus YJL187C, strain SWE1 (second series), active compounds read low",1.02
same,normalized growth,"locus YJL187C, strain SWE1, active compounds read low",1.01
same,normalized growth,"locus YJR043C, strain POL32, active compounds read low",1.02
same,normalized growth,"locus YKL009W, strain mrt4, active compounds read low",1.16 [resistant] (active)
same,normalized growth,"locus YKL068W, active compounds read low",1.19 [resistant] (active)
same,normalized growth,"locus YKL085W, strain MDH1 (second series), active compounds read low",1.24 [resistant] (active)
same,normalized growth,"locus YKL085W, strain MDH1, active compounds read low",1.24 [resistant] (active)
same,normalized growth,"locus YKL160W, strain elf1, active compounds read low",0.995
same,normalized growth,"locus YKL190W, strain CNB1, active compounds read low",1.03
same,normalized growth,"locus YKR001C, strain vps1, active compounds read low",1.03
same,normalized growth,"locus YKR026C, strain gcn3, active compounds read low",0.988
same,normalized growth,"locus YKR091W, strain srl3, active compounds read low",1.01
same,normalized growth,"locus YLL001W, strain dnm1, active compounds read low",1.02
same,normalized growth,"locus YLL026W, active compounds read low",1.01
same,normalized growth,"locus YLL041C, strain sdh2, active compounds read low",1.01
same,normalized growth,"locus YLR027C, strain aat2, active compounds read low",1.02
same,normalized growth,"locus YLR039C, strain RIC1, active compounds read low",0.866
same,normalized growth,"locus YLR058C, strain SHM2, active compounds read low",1.03
same,normalized growth,"locus YLR102C, strain apc9, active compounds read low",1.02
same,normalized growth,"locus YLR221C, strain rsa3, active compounds read low",1.02
same,normalized growth,"locus YLR258W, strain gsy2, active compounds read low",1.01
same,normalized growth,"locus YLR262C, strain YPT6 (second series), active compounds read low",0.871
same,normalized growth,"locus YLR262C, strain YPT6, active compounds read low",0.827
same,normalized growth,"locus YLR268W, strain sec22, active compounds read low",1.01
same,normalized growth,"locus YLR320W, strain mms22, active compounds read low",1.02
same,normalized growth,"locus YLR330W, strain CHS5, active compounds read low",1.03
same,normalized growth,"locus YLR342W, strain FKS1 (second series), active compounds read low",0.97
same,normalized growth,"locus YLR342W, strain FKS1, active compounds read low",1.02
same,normalized growth,"locus YLR357W, strain rsc2, active compounds read low",1
same,normalized growth,"locus YLR370C, strain arc18, active compounds read low",1.02
same,normalized growth,"locus YLR371W, strain rom2, active compounds read low",1.01
same,normalized growth,"locus YLR384C, strain iki3, active compounds read low",1.02
same,normalized growth,"locus YLR418C, strain cdc73, active compounds read low",1.19 [resistant] (active)
same,normalized growth,"locus YML016C, strain PPZ1, active compounds read low",1.03
same,normalized growth,"locus YML032C, strain rad52, active compounds read low",1.02
same,normalized growth,"locus YML120C, strain ndi1, active compounds read low",1.02
same,normalized growth,"locus YML124C, strain tub3, active compounds read low",1.05
same,normalized growth,"locus YMR058W, strain fet3, active compounds read low",1.03
same,normalized growth,"locus YMR078C, strain ctf18, active compounds read low",1.03
same,normalized growth,"locus YMR125W, strain sto1, active compounds read low",1.03
same,normalized growth,"locus YMR129W, active compounds read low",1.02
same,normalized growth,"locus YMR205C, strain PFK2, active compounds read low",0.984
same,normalized growth,"locus YMR223W, strain ubp8, active compounds read low",1.01
same,normalized growth,"locus YMR231W, strain pep5, active compounds read low",1.01
same,normalized growth,"locus YMR307W, strain GAS1, active compounds read low",0.909
same,normalized growth,"locus YNL067W, strain RPL9B, active compounds read low",1.02
same,normalized growth,"locus YNL071W, strain lat1, active compounds read low",1.01
same,normalized growth,"locus YNL128W, strain TEP1, active compounds read low",0.874
same,normalized growth,"locus YNL153C, strain GIM3, active compounds read low",1.02
same,normalized growth,"locus YNL209W, strain ssb2, active compounds read low",1.03
same,normalized growth,"locus YNL233W, strain BNI4, active compounds read low",1.03
same,normalized growth,"locus YNL248C, strain rpa49, active compounds read low",1.01
same,normalized growth,"locus YNL250W, strain rad50, active compounds read low",1.04
same,normalized growth,"locus YNL271C, strain bni1, active compounds read low",1.02
same,normalized growth,"locus YNL298W, strain CLA4, active compounds read low",1.02
same,normalized growth,"locus YNL307C, strain MCK1, active compounds read low",1.05
same,normalized growth,"locus YNL322C, strain KRE1 (second series), active compounds read low",0.998
same,normalized growth,"locus YNR049C, strain mso1, active compounds read low",1.01
same,normalized growth,"locus YNR052C, strain pop2, active compounds read low",1.03
same,normalized growth,"locus YOL006C, strain TOP1, active compounds read low",1.17
same,normalized growth,"locus YOL012C, strain htz1",1.06
same,normalized growth,"locus YOL147C, strain pex11, active compounds read low",1.03
same,normalized growth,"locus YOR001W, strain rrp6, active compounds read low",1
same,normalized growth,"locus YOR061W, strain CKA2, active compounds read low",1
same,normalized growth,"locus YOR069W, strain VPS5, active compounds read low",1.01
same,normalized growth,"locus YOR070C, strain gyp1, active compounds read low",1.03
same,normalized growth,"locus YOR080W, strain dia2, active compounds read low",1.01
same,normalized growth,"locus YOR083W, strain WHI5, active compounds read low",0.996
same,normalized growth,"locus YOR106W, strain vam3, active compounds read low",1
same,normalized growth,"locus YOR136W, strain idh2, active compounds read low",1.04
same,normalized growth,"locus YOR144C, strain elg1, active compounds read low",1.03
same,normalized growth,"locus YOR184W, strain ser1, active compounds read low",1
same,normalized growth,"locus YOR265W, strain rbl2, active compounds read low",1.03
same,normalized growth,"locus YOR270C, strain vph1, active compounds read low",1.11
same,normalized growth,"locus YOR290C, strain snf2, active compounds read low",0.991
same,normalized growth,"locus YOR316C, strain cot1, active compounds read low",1.03
same,normalized growth,"locus YPL051W, strain arl3, active compounds read low",0.99
same,normalized growth,"locus YPL078C, strain atp4, active compounds read low",1.02
same,normalized growth,"locus YPL106C, strain sse1, active compounds read low",1.03
same,normalized growth,"locus YPL240C, strain hsp82, active compounds read low",1.01
same,normalized growth,"locus YPR119W, strain clb2, active compounds read low",1.03
same,normalized growth,"locus YPR141C, strain kar3, active compounds read low",1.05
same,normalized growth,"locus YPR163C, strain tif3, active compounds read low",1.05
same,normalized growth,"locus YPR167C, strain met16, active compounds read low",1.04
same,normalized growth,"strain wtn01, active compounds read low",1.05
